{"source": "PubChem BioAssay AID651582", "about": "(Sanford-Burnham Center for Chemical Genomics, 2012)", "note": "In all, about 230,000 compounds went through this assay and about 1,500 (0.65%) were called active.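 The calls were made as follows: active = pattern-corrected inhibition of lipid staining of at least 50% with the nuclear-stain viability signal not falling by more than 50%; inactive = the rest, inconclusive results apart.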 The entries come from a sample that favours actives as a whole."}
{"test": "inhibitors of triacylglycerol accumulation, primary screen, cell-based, uHTS, fluorescence, H9c2 (AID 651582);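 as to inhibition: 0% = DMSO wells and 100% = triacsin C control wells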", "conditions": "H9c2 cells, Nile Red lipid (TAG) fluorescence, at 12.5 µM, cells loaded with 200 µM oleic acid; DAPI nuclei signal change (viability), lower = more cytotoxic: measured here: DAPI nuclei count viability; inhibition: stronger effect = higher value", "units": {"DAPI nuclei signal change (viability), lower = more cytotoxic": "%"}}
{"smiles": "O=C(NCCN1CCOCC1)c1cc(-c2cccs2)nc2ccccc12", "DAPI nuclei signal change (viability), lower = more cytotoxic": 34.9, "inhibition": "13.5% (inactive)"}
{"smiles": "COc1ccc(N2CCN(Cc3cc(=O)oc4ccc5ccccc5c34)CC2)cc1", "DAPI nuclei signal change (viability), lower = more cytotoxic": 4.7, "inhibition": "7.86% (inactive)"}
{"smiles": "CN(CCc1ccccc1)C(=O)c1cccc(NC(=O)Cc2ccc([N+](=O)[O-])cc2)c1", "DAPI nuclei signal change (viability), lower = more cytotoxic": -3.23, "inhibition": "-35% (inactive)"}
{"smiles": "CN(C)CCCN(C(=O)COc1ccccc1)c1nc2c(Cl)cccc2s1", "DAPI nuclei signal change (viability), lower = more cytotoxic": -0.936, "inhibition": "15.4% (inactive)"}
{"smiles": "O=C(Nc1cc2c3c(c1)C1CCCC1CN3CC1CCCC21)c1ccc([N+](=O)[O-])cc1", "note": "(stereo not given)", "DAPI nuclei signal change (viability), lower = more cytotoxic": -11.5, "inhibition": "53.3% (active)"}
{"smiles": "O=C(COC(=O)/C=C/c1cccc(Cl)c1)NCc1cccs1", "DAPI nuclei signal change (viability), lower = more cytotoxic": -2.53, "inhibition": "1.94% (inactive)"}
{"smiles": "O=C(CSc1nc2ccc(Nc3nc(N4CCOCC4)nc(N4CCOCC4)n3)cc2s1)NCc1ccco1", "DAPI nuclei signal change (viability), lower = more cytotoxic": -0.911, "inhibition": "54.6% (active)"}
{"smiles": "COC(C[C@H](O)CC(=O)[C@@H](C)OCc1ccccc1)OC", "DAPI nuclei signal change (viability), lower = more cytotoxic": 5.4, "inhibition": "-8.13% (inactive)"}
{"smiles": "O=C(Nc1ccc(OC(F)(F)F)cc1)c1ccc2c(c1)no[n+]2[O-]", "DAPI nuclei signal change (viability), lower = more cytotoxic": -44.5, "inhibition": "57.3% (active)"}
{"smiles": "CN(C)C(=S)N=c1ssc(=S)n1Cc1ccco1", "DAPI nuclei signal change (viability), lower = more cytotoxic": -24, "inhibition": "51% (active)"}
{"smiles": "COc1ccc(CNC(=O)CNC(=O)c2sc3ccccc3c2Cl)cc1OC", "DAPI nuclei signal change (viability), lower = more cytotoxic": -2.17, "inhibition": "10.6% (inactive)"}
{"smiles": "Cc1ccsc1/C=N/Nc1ccc(Cl)nn1", "DAPI nuclei signal change (viability), lower = more cytotoxic": -14, "inhibition": "5.97% (inactive)"}
{"smiles": "COc1ccc(NC(=O)C(=O)NCC(=O)Nc2cccc(C(F)(F)F)c2)cc1", "DAPI nuclei signal change (viability), lower = more cytotoxic": -2.54, "inhibition": "4.19% (inactive)"}
{"smiles": "CC(=O)Nc1ccc(C(=O)Nc2cc(S(=O)(=O)N3CCOCC3)ccc2N2CCOCC2)cc1", "DAPI nuclei signal change (viability), lower = more cytotoxic": 4.58, "inhibition": "-8.64% (inactive)"}
{"smiles": "COc1ccc2nc(SCC(=O)Nc3c(C)cc(C)cc3C)[nH]c2c1", "DAPI nuclei signal change (viability), lower = more cytotoxic": -8.51, "inhibition": "24.4% (inactive)"}
{"smiles": "Cc1ccccc1OCC(=O)Nc1ccc(N2CCN(C(=O)C(C)C)CC2)c(Cl)c1", "DAPI nuclei signal change (viability), lower = more cytotoxic": -3.43, "inhibition": "53.8% (active)"}
{"smiles": "COc1ccc(OC)c(/C=C/C(=O)c2ccc3c(c2)OCO3)c1", "DAPI nuclei signal change (viability), lower = more cytotoxic": 4.46, "inhibition": "9.85% (inactive)"}
{"smiles": "CC(=O)NC12CC3CC(C1)CC(C(=O)N1CCN(C(=O)c4ccco4)CC1)(C3)C2", "DAPI nuclei signal change (viability), lower = more cytotoxic": 0.13, "inhibition": "-4.34% (inactive)"}
{"smiles": "COc1cc(C(=O)NCC(c2ccco2)N2CCCC2)ccc1OCc1ccccc1", "note": "(stereo not given)", "DAPI nuclei signal change (viability), lower = more cytotoxic": 9.22, "inhibition": "5.54% (inactive)"}
{"smiles": "COc1ccc2c(c1)O/C(=C\\c1ccccc1O)C2=O", "DAPI nuclei signal change (viability), lower = more cytotoxic": 4.81, "inhibition": "-5.85% (inactive)"}
{"smiles": "COc1cc(C(=O)OCC(=O)NC23CC4CC(CC(C4)C2)C3)cc(OC)c1OC", "DAPI nuclei signal change (viability), lower = more cytotoxic": -0.331, "inhibition": "-18.4% (inactive)"}
{"smiles": "CS(=O)(=O)c1ccc(C(=O)NNC(=O)c2cccs2)cc1", "DAPI nuclei signal change (viability), lower = more cytotoxic": -4.79, "inhibition": "-4.25% (inactive)"}
{"smiles": "CCCCc1ccc(S(=O)(=O)NC(=O)C2(C)CCN2C(=O)c2c(C)noc2C)cc1", "note": "(stereo not given)", "DAPI nuclei signal change (viability), lower = more cytotoxic": 2.79, "inhibition": "0.354% (inactive)"}
{"smiles": "CCCCc1ccc(NS(=O)(=O)c2cccc(C(=O)N3CCCN(C)CC3)c2)cc1", "DAPI nuclei signal change (viability), lower = more cytotoxic": 4.43, "inhibition": "-11.5% (inactive)"}
{"smiles": "COc1ccc(C(=O)NCc2ccccc2C)cc1S(=O)(=O)NC1CCCC1", "DAPI nuclei signal change (viability), lower = more cytotoxic": 1.26, "inhibition": "-5.94% (inactive)"}
{"smiles": "O=C(NCCO)c1cccc(-c2cccc3nccn23)c1", "DAPI nuclei signal change (viability), lower = more cytotoxic": 4.67, "inhibition": "-6.44% (inactive)"}
{"smiles": "CC1CCN(C(=S)c2cccc([N+](=O)[O-])c2)CC1", "DAPI nuclei signal change (viability), lower = more cytotoxic": 4.33, "inhibition": "-2.26% (inactive)"}
{"smiles": "C=C(C)C(=O)O[C@H]1C/C(C)=C\\C(=O)/C=C(\\C)[C@H](O)[C@@H]2OC(=O)C(=C)[C@@H]21", "DAPI nuclei signal change (viability), lower = more cytotoxic": -49.2, "inhibition": "51.2% (active)"}
{"smiles": "COc1ccc(NC(=O)CSc2nnc(C3CC3)n2C)cc1S(=O)(=O)N1CCCCC1", "DAPI nuclei signal change (viability), lower = more cytotoxic": 9.15, "inhibition": "-10.9% (inactive)"}
{"smiles": "COc1ccc2sc(-c3ccc(S(C)(=O)=O)cc3)c(-c3ccc(C(N)=O)cc3)c2c1", "DAPI nuclei signal change (viability), lower = more cytotoxic": -5.68, "inhibition": "33.1% (inactive)"}
{"smiles": "CCN(CC)CCC(c1ccc2c(c1)OCO2)c1c(OC)cc(OC)c2c(-c3ccccc3)cc(=O)oc12", "note": "(stereo not given)", "DAPI nuclei signal change (viability), lower = more cytotoxic": -32.4, "inhibition": "57.5% (active)"}
{"smiles": "CN(C)C(=O)c1cccc(-c2cnc3c(NC=O)cc(-c4ccc(F)cc4)cn23)c1", "DAPI nuclei signal change (viability), lower = more cytotoxic": -3.97, "inhibition": "30.4% (inactive)"}
{"smiles": "COc1cccc(NC(=O)CN(C)C(=O)c2ccccc2CCc2ccccc2)c1", "DAPI nuclei signal change (viability), lower = more cytotoxic": -2.81, "inhibition": "1.2% (inactive)"}
{"smiles": "CN1OC[C@@H]2CN[C@H](c3ccc(-c4ccccc4)cc3)C[C@@H]21", "DAPI nuclei signal change (viability), lower = more cytotoxic": -19.9, "inhibition": "37.5% (inactive)"}
{"smiles": "O=C(COC(=O)c1cccc(Cl)c1Cl)NC1CCCCCC1", "DAPI nuclei signal change (viability), lower = more cytotoxic": 6.13, "inhibition": "-15.2% (inactive)"}
{"smiles": "CC(C)CC1C(=O)N(Cc2cn(CC3CCCCC3)nn2)CCS(=O)(=O)N1Cc1ccc(-c2ccc(Cl)cc2)cc1", "note": "(stereo not given)", "DAPI nuclei signal change (viability), lower = more cytotoxic": -4.47, "inhibition": "46.5% (inactive)"}
{"smiles": "O=C1Nc2ccc(Br)cc2/C1=N/N=C/C1=C(N2CCOCC2)C(=C\\c2ccccc2)/CC1", "DAPI nuclei signal change (viability), lower = more cytotoxic": -30.7, "inhibition": "142% (active)"}
{"smiles": "O=C1CC2(CCN(C(=O)COc3ccc(F)cc3)CC2)Oc2ccccc21", "DAPI nuclei signal change (viability), lower = more cytotoxic": -14.6, "inhibition": "21.4% (inactive)"}
{"smiles": "COC(C[C@@H](O)C[C@H](O)[C@H](C)OCc1ccccc1)OC", "DAPI nuclei signal change (viability), lower = more cytotoxic": 5.91, "inhibition": "-1.79% (inactive)"}
{"smiles": "CCN(CC)S(=O)(=O)c1ccc(N2CCOCC2)c(NC(=O)c2ccc(=O)n(C)n2)c1", "DAPI nuclei signal change (viability), lower = more cytotoxic": -1.89, "inhibition": "5.11% (inactive)"}
{"smiles": "COc1ccc(-c2ccc(CN3C(CC(C)C)C(=O)N(Cc4cn(CC5CCCCC5)nn4)CCS3(=O)=O)cc2)cn1", "note": "(stereo not given)", "DAPI nuclei signal change (viability), lower = more cytotoxic": -15.9, "inhibition": "31% (inactive)"}
{"smiles": "COc1ccccc1NC1=NC(c2ccc(Cl)cc2)N=C(N)N1", "note": "(stereo not given)", "DAPI nuclei signal change (viability), lower = more cytotoxic": -23.4, "inhibition": "58.3% (active)"}
{"smiles": "C=CCC[C@H](Cc1ccc(F)cc1)C(=O)OC[C@@H](Cc1c[nH]c2ccccc12)NC(=O)[C@H](CC=C)CC(=O)N[C@H](CO)Cc1ccccc1", "DAPI nuclei signal change (viability), lower = more cytotoxic": 1.3, "inhibition": "20.3% (inactive)"}
{"smiles": "Oc1cccc2cc(-c3ccncc3)cnc12", "DAPI nuclei signal change (viability), lower = more cytotoxic": -33.8, "inhibition": "56.3% (active)"}
{"smiles": "COc1ccc(C(O)c2nc(-c3ccc(OC)nc3)cs2)cc1", "note": "(stereo not given)", "DAPI nuclei signal change (viability), lower = more cytotoxic": 4.55, "inhibition": "-44.6% (inactive)"}
{"smiles": "Cc1ccc(/C=N/NC(=S)Nc2cccc(S(=O)(=O)N(C)C)c2)o1", "DAPI nuclei signal change (viability), lower = more cytotoxic": -39, "inhibition": "65.8% (active)"}
{"smiles": "CC(C)CCOc1ccc(C(=O)Nc2cc(S(=O)(=O)N3CCOCC3)ccc2N2CCOCC2)cc1", "DAPI nuclei signal change (viability), lower = more cytotoxic": -52.3, "inhibition": "65.1% (inactive)"}
{"smiles": "O=C(Cn1cnc2c(OCc3ccccc3)ncnc21)NCCCn1ccnc1", "DAPI nuclei signal change (viability), lower = more cytotoxic": 9.45, "inhibition": "-7.19% (inactive)"}
{"smiles": "O=C(COC(=O)c1ccccn1)NNC(=O)c1ccc(Br)cc1", "DAPI nuclei signal change (viability), lower = more cytotoxic": 1.16, "inhibition": "11.9% (inactive)"}
{"smiles": "Cc1nc2ccccn2c(=O)c1NC(=O)c1ccc(Br)o1", "DAPI nuclei signal change (viability), lower = more cytotoxic": 4.97, "inhibition": "4.01% (inactive)"}
